Screens deposited in PubChem BioAssay by National Center for Advancing Translational Sciences (NCATS).
Rab9 promoter act = activates the Rab9 promoter; Huh7 Rab9 promoter-luciferase reporter, luminescence, 24 h; Potency, µM (titrated, usually from 9.22 µM), inactives show top-dose activation, negative = inhibition, actives largely listed as activators; 320,000 tested, 2.8% active; AID 485297; note: % of control where 0% means no effect; nearly all actives have a fitted effect of over 60% in size
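Cell-based reporter: Huh7 stable for Rab9 promoter-driven luciferase, plated in reduced-serum medium with 10% FBS at 1500 cells/well, compound-treated 24 h at 37 °C, luminescence read after 10 min reagent.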
ELG1 genotox = induces genotoxicity in HEK293T cells with luciferase-tagged ELG1. AID 504466. Potency, µM (highest dose often 46 µM), without a hit: at the top dose activity change, positive = activation, hits mostly activators. HEK293T ELG1-luciferase reporter, luminescence, 16 h. 330,000 tested, 1.3% active; note: % of control where 0% means no effect; nearly all actives have a fitted effect of over 60% in size
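Genotoxicity was scored as increased ELG1-luciferase reporter signal, measured by ONE-Glo luminescence (30 min, room temperature). Compound or vehicle exposure of the HEK293T reporter cells lasted 16 hr at 37°C.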
FLuc modulator = counter-screen for miR-21 project: firefly luciferase inhibitors or activators; purified FLuc, Km substrates, luminescence inhibition; 360,000 tested, 6.9% active; Potency, µM (top dose mostly 57.5 µM), for inactives: top-dose activity change, negative = inhibition, actives largely listed as inhibitors;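 note: plate controls were vehicle for no effect and reference inhibitor for full effect; nearly all actives have a fitted effect of over 55% in size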
Target sequence (P08659 whole entry, looked up): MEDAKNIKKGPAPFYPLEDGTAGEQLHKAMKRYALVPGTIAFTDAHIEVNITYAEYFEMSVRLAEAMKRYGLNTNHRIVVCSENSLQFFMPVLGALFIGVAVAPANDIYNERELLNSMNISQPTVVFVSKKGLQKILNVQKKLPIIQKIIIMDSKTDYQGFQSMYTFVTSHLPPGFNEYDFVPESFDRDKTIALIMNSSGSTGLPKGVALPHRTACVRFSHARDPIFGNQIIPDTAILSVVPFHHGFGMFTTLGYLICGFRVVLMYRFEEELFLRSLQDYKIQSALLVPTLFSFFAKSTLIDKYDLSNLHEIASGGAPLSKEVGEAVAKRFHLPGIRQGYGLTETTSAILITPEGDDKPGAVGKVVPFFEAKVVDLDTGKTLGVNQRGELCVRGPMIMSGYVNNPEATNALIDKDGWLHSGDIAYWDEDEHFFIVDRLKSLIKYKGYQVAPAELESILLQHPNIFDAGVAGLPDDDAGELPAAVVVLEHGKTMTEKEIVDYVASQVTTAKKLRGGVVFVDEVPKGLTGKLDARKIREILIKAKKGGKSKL
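Purified P. pyralis luciferase, 10 nM final, with Km-level 10 uM D-luciferin and 10 uM ATP in 50 mM Tris acetate pH 7.5, 10 mM Mg acetate, 0.01% Tween-20, 0.05% BSA; 6-point qHTS titration about 60 µM downward; luminescence read.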
SMN2 splice up = increases expression of the SMN2 splice variant; HEK293 SMN2-luciferase splicing reporter, luminescence, 30-36 h; 210,000 tested, 2.8% active; Potency, µM (highest dose often 46.1 µM), inactives show at the highest dose activity change, positive = activation, actives largely listed as activators; note: % of control where 0% means no effect; nearly all actives have a fitted effect of over 55% in size
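HEK293 cells carry an SMN2 minigene-luciferase reporter in which exon 7 inclusion puts luciferase in frame. Cells were seeded at 2000 cells/well, attached for 10-12 hours, then exposed to compounds for 30-36 hours at 37C before ONE-Glo luminescence.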
NPC1 prom act = NPC1 promoter activation | Huh7 NPC1 promoter luciferase reporter, 24 h | Potency, µM (titrated, usually from 9.22 µM), inactives show top-dose activation, usual class: activators | 320,000 tested, 2.4% active | AID 485313; note: % of control where 0% means no effect; nearly all actives have a fitted effect of over 60% in size
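In 1536-well qHTS, Huh7 cells harboring an NPC1 promoter–luciferase construct received compound for 24 h; activation was quantified by luminescence following luciferase reagent addition.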
Active calls of the source: *; [ ] = another dose, or the depositor's remark. Sampled rows, rich in hits. Any-hit rate of the full collection: about 7.4%. Calls come from the whole dose curve; as a rule, active = well fitted curve in the direction sought with a large enough effect; inconclusive = small, poorly fitted or top-dose-only effect, or another doubt; inactive = no such curve, though single readings can be large; an effect the other way counts as inactive or inconclusive. Potency is the fitted concentration of half-maximal effect.

Screening Cc1ccnc(SCC(=O)N2CCc3ccccc32)n1 returned Rab9 promoter act 2.8µM*, ELG1 genotox inconclusive, FLuc modulator inconclusive and NPC1 prom act 3.2µM*.
`C/C(=N\Nc1ccc(S(N)(=O)=O)cc1[N+](=O)[O-])c1ccccc1O` gave Rab9 promoter act -6%, ELG1 genotox 4%, FLuc modulator 3% and NPC1 prom act 0%.
COC(=O)c1ccccc1NC(=O)c1cnc2sc(N3CCOCC3)nn2c1=O was read as FLuc modulator -5%.
For COc1cc(/C=C2\C(=O)N(CCC#N)N=C2C)ccc1OCC(=O)Nc1ccccc1 the results were Rab9 promoter act 2%, ELG1 genotox inconclusive, FLuc modulator 11µM*, SMN2 splice up 16% and NPC1 prom act 2%.
`CCOC(=O)c1ccc(N2N=C(C)/C(=C/C=C/c3ccco3)C2=O)cc1` gave Rab9 promoter act -2%, ELG1 genotox 18%, FLuc modulator inconclusive, SMN2 splice up 7% and NPC1 prom act -6%.
O=C(COc1ccccc1)OCc1csc(Nc2ccccc2)n1 was read as Rab9 promoter act 0%, ELG1 genotox -2%, FLuc modulator inconclusive, SMN2 splice up 11% and NPC1 prom act 2%.
`Cc1ccc(CN(Cc2ccco2)C(=O)c2cccc(C)c2)cc1` gave FLuc modulator -6% and SMN2 splice up -25%.
`COc1ccc(CCNC(=O)Cn2c(=O)c3cccn3c3ccc(F)cc32)c(OC)c1` gave FLuc modulator -15%.
For O=[N+]([O-])c1ccc(N/N=C/c2ccc[nH]2)cc1 the results were Rab9 promoter act 2%, ELG1 genotox 11%, FLuc modulator inconclusive, SMN2 splice up -32% and NPC1 prom act -9%.
Screening Cc1cccc(-n2ncc3c(N4CCCC(C)C4)ncnc32)c1 (configuration not stated) returned FLuc modulator 0.43µM*.
Fc1cccc(-c2cc3nc4c(c(NCc5ccco5)n3n2)CCCC4)c1 was read as Rab9 promoter act inconclusive, ELG1 genotox 17%, FLuc modulator 7.6µM*, SMN2 splice up 11µM* and NPC1 prom act inconclusive.
Cc1nnc(NC(=O)c2ccccc2NC(=O)c2ccccc2)s1 was read as Rab9 promoter act -2%, ELG1 genotox -4%, FLuc modulator 8.5µM* and NPC1 prom act 1%.
`CCOc1ccc2oc(=O)cc(CN3CCN(Cc4ccc(F)cc4)CC3)c2c1` gave FLuc modulator -8% and SMN2 splice up -3%.
`CCCCNC(=O)c1ccc2c(c1)ncn2C1CCCC1` gave Rab9 promoter act 4%, ELG1 genotox inconclusive, FLuc modulator 17µM*, SMN2 splice up 4% and NPC1 prom act 0%.
Screening O=C(Nc1ccc(F)cc1F)NC1CCCCCCC1 returned Rab9 promoter act inconclusive, ELG1 genotox inconclusive, FLuc modulator 12µM* and NPC1 prom act inconclusive.
`OCc1nc2c(ccc3ccccc32)[nH]1` gave Rab9 promoter act -2%, ELG1 genotox 2%, FLuc modulator -4% and NPC1 prom act 3%.
`COc1ccc(C(CC(=O)Nc2nccs2)n2cccc2)cc1` (configuration not stated) gave Rab9 promoter act 3.2µM*, ELG1 genotox 12%, FLuc modulator 6µM*, SMN2 splice up 10µM* and NPC1 prom act 2.8µM*.
Cc1[nH]c2ccc(C(=O)Nc3ccc(F)cc3)cc2c1C was read as FLuc modulator 24µM*.
`O=c1c2ccccc2nc2n1CCc1c-2[nH]c2ccccc12` gave Rab9 promoter act 2.9µM*, ELG1 genotox 3.3µM*, FLuc modulator 0.95µM*, SMN2 splice up 7.9µM* and NPC1 prom act 2.9µM*.
COc1ccc(-c2cc3c(=O)n(CC(=O)NCCCN4CCC(N5CCCCC5)CC4)nc(C)n3n2)cc1 was read as Rab9 promoter act 0%, ELG1 genotox 5%, FLuc modulator -9% and NPC1 prom act 1%.
Screening COc1ccccc1NS(=O)(=O)c1cn(C)c(C)n1 returned FLuc modulator -3%.
Screening CCOC(=O)NC(=O)CSc1nc(-c2ccc(C)c(C)c2)cn1-c1ccccc1 returned Rab9 promoter act 2.2µM*, ELG1 genotox inconclusive, FLuc modulator 17µM*, SMN2 splice up -18% and NPC1 prom act inconclusive.
For COC(=O)CCn1nnc(-c2ccc(C(C)C)cc2)n1 the results were Rab9 promoter act -28%, ELG1 genotox -5%, FLuc modulator 12µM*, SMN2 splice up -22% and NPC1 prom act -19%.
Screening CNC(=S)Nc1ccc(C23CC4CC(CC(C4)C2)C3)cc1 returned Rab9 promoter act 11%, ELG1 genotox -1%, FLuc modulator inconclusive and NPC1 prom act 0%.
For CCCCNc1c(-c2cccc(-c3ccc(OC)cc3)c2)nc2ccc(C)cn12 the results were Rab9 promoter act 10%, ELG1 genotox -5%, FLuc modulator 9.5µM* and NPC1 prom act 16%.
For Cn1c(C(=O)NCC2CCCO2)cc2oc3ccccc3c21 (configuration not stated) the results were Rab9 promoter act 1.6µM*, ELG1 genotox inconclusive, FLuc modulator 13µM*, SMN2 splice up 6% and NPC1 prom act 2.8µM*.
`CC1=C(C(=O)Nc2ccccc2C(=O)NC2CCC(C)CC2)SCCO1` (configuration not stated) gave Rab9 promoter act 3%, ELG1 genotox 12%, FLuc modulator -6% and NPC1 prom act inconclusive.
For O=C(O)C1CC(=O)N(c2ccc(OCc3ccccc3Cl)cc2)C1 (configuration not stated) the results were Rab9 promoter act 2%, ELG1 genotox 2%, FLuc modulator inconclusive, SMN2 splice up 6% and NPC1 prom act 3%.
`Cc1cc(C)cc(Nc2cc(C(=O)NCc3ccccc3)c3ccccc3n2)c1` gave FLuc modulator 4.8µM* and SMN2 splice up -9%.
`Cc1ccc(S(=O)(=O)Nc2cccc(-c3ccc(N4CCCCCC4)nn3)c2)cc1` gave Rab9 promoter act inconclusive, ELG1 genotox inconclusive, FLuc modulator 5.4µM* and NPC1 prom act inconclusive.
For Cc1ccc(S(=O)(=O)N(C)C)cc1NC(=O)COc1ccc(-c2nnco2)cc1 the results were Rab9 promoter act -2%, ELG1 genotox -2%, FLuc modulator 17µM* and NPC1 prom act -6%.
O=C(COc1ccccc1)N(Cc1nnc(-c2ccccc2Cl)o1)C1CC1 was read as Rab9 promoter act -1%, ELG1 genotox 14%, FLuc modulator -2% and NPC1 prom act 0%.
`O=C(Nc1cccnc1)c1coc(=O)c2ccccc12` gave Rab9 promoter act -1%, ELG1 genotox 1%, FLuc modulator 1%, SMN2 splice up -4% and NPC1 prom act -10%.
Screening CC(Sc1nc(-c2ccccc2)c(C#N)c(=O)[nH]1)C(=O)Nc1ccc(F)cc1 (configuration not stated) returned FLuc modulator 17µM*.
For O=C(OCC(=O)c1ccc[nH]1)c1ccc2ccccc2n1 the results were Rab9 promoter act -5%, ELG1 genotox 5%, FLuc modulator inconclusive, SMN2 splice up 6% and NPC1 prom act -1%.
